Inconclusive results are not listed. Active and inactive are the calls of the source.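 The calls were made as follows, unless noted: active = viability at or below 27.92% in each of two runs, the all-compound median minus 4 SD; inconclusive = no clear call, values can overlap the other calls; inactive = the rest.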
Columns and labels:
[1] = reducers of endogenous Her2 protein level, primary screen, SKBR3 breast tumor cells, AlphaScreen, ATP viability (AID 461;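 active = Her2 level under about 52% in both replicate screens, with viability over 70% of control, limit read from the data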;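 as to Her2 level: lower value means less Her2 protein in the cells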;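 as to viability: percent of carrier control wells set as 100% viability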); conditions: 18-24 h, measured here: SKBR3 viability, ATP luminescence, at 10 µM
[2] = molecular target: Receptor tyrosine-protein kinase erbB-2 (Homo sapiens) (UniProt P04626); experiment: as above; conditions: 18-24 h, at 10 µM, stronger effect = lower value
Chain of Receptor tyrosine-protein kinase erbB-2 (Homo sapiens) (P04626 whole entry, looked up): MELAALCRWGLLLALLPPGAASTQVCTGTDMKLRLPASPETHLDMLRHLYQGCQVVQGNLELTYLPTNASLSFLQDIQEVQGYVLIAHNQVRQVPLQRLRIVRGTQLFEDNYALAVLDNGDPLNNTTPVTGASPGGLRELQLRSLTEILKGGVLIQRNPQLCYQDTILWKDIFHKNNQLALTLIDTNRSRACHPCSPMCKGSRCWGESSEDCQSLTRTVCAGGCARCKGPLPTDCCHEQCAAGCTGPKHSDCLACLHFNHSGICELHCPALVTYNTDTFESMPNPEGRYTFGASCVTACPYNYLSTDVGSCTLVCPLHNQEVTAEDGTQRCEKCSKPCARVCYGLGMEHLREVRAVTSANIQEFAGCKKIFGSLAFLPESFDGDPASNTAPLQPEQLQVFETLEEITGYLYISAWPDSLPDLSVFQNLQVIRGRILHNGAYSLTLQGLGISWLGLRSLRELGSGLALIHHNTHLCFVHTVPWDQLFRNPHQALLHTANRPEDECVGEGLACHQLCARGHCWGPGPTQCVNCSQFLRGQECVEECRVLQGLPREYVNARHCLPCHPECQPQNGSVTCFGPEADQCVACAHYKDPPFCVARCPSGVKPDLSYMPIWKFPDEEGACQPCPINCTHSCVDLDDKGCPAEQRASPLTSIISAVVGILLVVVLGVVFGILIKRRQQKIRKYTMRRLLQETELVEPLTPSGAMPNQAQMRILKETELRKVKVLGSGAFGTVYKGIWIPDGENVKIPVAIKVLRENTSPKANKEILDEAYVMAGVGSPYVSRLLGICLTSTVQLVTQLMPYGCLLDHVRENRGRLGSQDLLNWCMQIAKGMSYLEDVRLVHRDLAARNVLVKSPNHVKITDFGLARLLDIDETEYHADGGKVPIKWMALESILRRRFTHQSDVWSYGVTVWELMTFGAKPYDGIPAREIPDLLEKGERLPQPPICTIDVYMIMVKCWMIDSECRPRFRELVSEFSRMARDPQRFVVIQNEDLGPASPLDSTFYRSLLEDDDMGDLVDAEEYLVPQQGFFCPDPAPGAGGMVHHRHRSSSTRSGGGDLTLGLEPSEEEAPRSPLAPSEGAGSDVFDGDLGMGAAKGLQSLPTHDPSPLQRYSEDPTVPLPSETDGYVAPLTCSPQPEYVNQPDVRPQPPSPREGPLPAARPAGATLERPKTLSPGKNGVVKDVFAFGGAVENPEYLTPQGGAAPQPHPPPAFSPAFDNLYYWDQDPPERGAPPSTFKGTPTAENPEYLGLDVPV

[3] = SK-BR-3 cell growth inhibitors, pilot screen, 24 h, human (AID 572;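 active = viability at or below 10% of carrier control in both of two separate runs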;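 also: compound exposure lasted between 18 and 24 h rather than exactly 24 h; 100% = carrier-treated control wells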); conditions: SK-BR-3 viability, CellTiter-Glo luminescence, at 10 µM, stronger effect = lower value
[4] = HUVEC growth inhibition – cell-based, human, primary screen (AID 575;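 active = viability at or below 30% in both replicate assays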;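 also: 100% = median of untreated cell wells with 0.1% DMSO on each plate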); conditions: HUVEC proliferation, CellTiter-Glo luminescence, 72 h; at 10 µM; stronger effect = lower value
[5] = growth inhibitors of H69AR lung tumor, primary screen, human, duplicate replicates (AID 580;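 active = viability at or under a set limit in both replicates, limit being median viability minus 3 SD, cut at about 48% in these data, passing the limit was not always enough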;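 also: 100% = mean luminescence of untreated wells and 0% = no signal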); conditions: H69AR lung tumor cells viability, ATP luminescence, 72 h; at 10 µM; stronger effect = lower value
[6] = reversal of MRP1-mediated doxorubicin resistance, pilot screen, H69AR cells, doxorubicin co-treatment (AID 601;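 active = viability loss from added drug above about 55%, and viability with drug at most 40%, in both replicates, limit read from the data, passing the limit was not always enough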); conditions: CellTiter-Glo, 72 h, at 10 µM; for differential viability (reversal): stronger effect = higher value
[7] = 384-well plate pilot, post-Golgi transport modulator project, inhibition of yeast transport mutant growth (AID 636; in the data active = inhibition above about 31%); conditions: absorbance 615 nm, about 18 h, stronger effect = higher value
[8] = growth suppression of yeast trafficking mutant, preliminary HTS, modulators of trafficking downstream of Golgi apparatus project, 1536-format plate, OD 615 nm (AID 637; in the data active = inhibition above about 30%); conditions: yeast transport mutant growth, absorbance 615 nm, 18 h; stronger effect = higher value
[9] = OD615 S. cerevisiae growth inhibition, permissive medium, pilot counter-assay, permissive growth control for S. cerevisiae lifespan shortening project (AID 705;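 active = growth inhibition above 25% in both replicates, a cutoff set 3 SD above the mean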); conditions: OD615, 24 h, at 10 µM, stronger effect = higher value
[10] = Restrictive medium S. cerevisiae growth inhibition, OD615, pilot screen of yeast lifespan reduction project, restrictive growth control (AID 706;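 active = growth inhibition above a set limit, 3 SD over mean compound inhibition, in both replicates, cut at about 43% in these data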;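 also: modified DeaD lifespan yeast strain shifted to restrictive glucose medium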); conditions: OD615, 48 h, at 10 µM, stronger effect = higher value
[11] = viability gain of MRP-1-high H69AR cells under doxorubicin, pilot screen, MRP-1 activator project, CellTiter-Glo, duplicate (AID 807;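 active = viability increase at or above a cutoff of the median across tested compounds plus 3 SD, cut at about 8.5% in these data, passing the limit was not always enough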;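 also: compound pretreatment 18-22 h then 72 h combined with doxorubicin; 0% = doxorubicin alone and 100% = vehicle without doxorubicin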); conditions: H69AR viability with doxorubicin, CellTiter-Glo luminescence; at 10 µM; stronger effect = higher value
[12] = growth suppression of beta-catenin knockout HCT116, pilot screen, human colon tumor cells (AID 823;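 active = cell viability at or below a set limit in both duplicate runs, the limit being the all-compound median minus 4 SD, cut at about 23% in these data, passing the limit was not always enough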;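 also: 0% = wells killed by 20 µM Hyamine and 100% = untreated DMSO cell wells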); conditions: CellTiter-Glo, 60 h, at 10 µM, stronger effect = lower value
[13] = growth suppression of PTEN-deleted HCT116, pilot screen, cell-based, HCT116 clonal line, CellTiter-Glo (AID 824); conditions: 60 h, at 10 µM, stronger effect = lower value;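 also: 0% = 20 µM Hyamine control and 100% = vehicle cell control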
[14] = inhibitors of the yeast RAM network, pilot screen, dse1pr::URA3 reporter, 5-FOA selection (AID 869;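 active = inhibition over a set limit, the all-compound mean plus 3 SD, in both replicate runs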;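 also: 0% = DMSO wells with no growth and 100% = 10 µM 1-NA-PP1 with full growth; RAM network block rescues cells from 5-FOA so hits raise OD615 growth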); conditions: S. cerevisiae dse1pr::URA3 5-FOA growth, OD615, 2 d; at 10 µM; stronger effect = higher value; strain carries analog-sensitive mutant Cbk1 kinase
[15] = RAM signaling pathway blockade in yeast – S. cerevisiae, Pdr1DBD-CYC8 efflux-inhibited sensitized strain, primary screen (AID 1298;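 active = RAM network inhibition above 8.4% in each of two replicates, 3 SD over the compound average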;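 also: 0% = DMSO untreated cells without growth and 100% = 10 µM 1-NA-PP1 full growth; higher means more yeast growth rescued from 5-FOA killing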); conditions: S. cerevisiae cbk1-as DSE1-URA3 strain, 5-FOA growth OD615, 2 d; at 50 µM; stronger effect = higher value
[16] = H69AR cells + 2 uM doxorubicin, measured here: viability with 2 uM doxorubicin, stronger effect = lower value
[17] = H69AR cells, compound alone cytotoxicity

O=C(c1cccs1)N1CCc2ccccc21
79.5%: viability [6, 16]
94%: viability [6, 17]
110%: viability [1]
inactive: Her2 level [2] 82% | viability [3] 110% | viability [4] 83% | viability [5] 94% | differential viability (reversal) ([6]; H69AR cells + 2 uM doxorubicin) 14.6% | inhibition [7] -5.47% | inhibition [8] 0.97% | growth inhibition [9] 1.98% | growth inhibition [10] 1.57% | viability increase [11] -1.9% | viability [12] 96.3% | viability [13] 95.8% | inhibition [14] 1.48% | RAM network inhibition [15] 1.66%

CCC(C)OC(=O)C1=C(C)NC2=C(C(=O)C(C(=O)OC)C(C)C2)C1c1ccc(N(C)C)cc1 (stereo not drawn)
inactive: Her2 level [2] 108% | viability [3] 94.5% | viability [4] 110% | viability [5] 95.8% | differential viability (reversal) ([6]; H69AR cells + 2 uM doxorubicin) 4.35% | inhibition [7] -2.11% | inhibition [8] -5.09% | growth inhibition [9] -3.15% | growth inhibition [10] -7.23% | viability increase [11] -0.39% | viability [12] 86% | viability [13] 75.7% | inhibition [14] 1.46% | RAM network inhibition [15] 8.17%
91.5%: viability [6, 16]
94.5%: viability [1]
95.8%: viability [6, 17]

CC1=C(C(=O)OC2CCCC2)C(c2ccc(C)o2)C2=C(CC(c3cccs3)CC2=O)N1 (stereo not drawn)
61.5%: viability [6, 16]
148%: viability [1]
74.8%: viability [6, 17]
inactive: Her2 level [2] 108% | viability [3] 148% | viability [4] 75.1% | viability [5] 74.8% | differential viability (reversal) ([6]; H69AR cells + 2 uM doxorubicin) 13.3% | inhibition [7] -1.17% | inhibition [8] -11% | growth inhibition [9] -3.79% | growth inhibition [10] -19.9% | viability increase [11] -4.36% | viability [12] 46.3% | viability [13] 58.9% | inhibition [14] 1.68% | RAM network inhibition [15] 2.7%

Cc1ccc(CNC(=O)C2CCCN(S(=O)(=O)c3cnc[nH]3)C2)cc1 (stereo not drawn)
inactive: Her2 level [2] 110% | viability [3] 94% | viability [4] 94.5% | viability [5] 106% | differential viability (reversal) ([6]; H69AR cells + 2 uM doxorubicin) 13.9% | inhibition [7] -2.13% | inhibition [8] -3.61% | growth inhibition [9] 0.76% | growth inhibition [10] 6.6% | viability increase [11] 0.52% | viability [12] 109% | viability [13] 102% | inhibition [14] 0.415% | RAM network inhibition [15] 1.04%
94%: viability [1]
106%: viability [6, 17]
92.3%: viability [6, 16]

O=C(c1ccc2nc(N3CCCCC3)sc2c1)N1CCN(c2ccccn2)CC1
87%: viability [1]
100%: viability [6, 16]
inactive: Her2 level [2] 102% | viability [3] 87% | viability [4] 68.1% | viability [5] 102% | differential viability (reversal) ([6]; H69AR cells + 2 uM doxorubicin) 2.3% | inhibition [7] -1.54% | inhibition [8] 1% | growth inhibition [9] 2.65% | growth inhibition [10] -0.825% | viability increase [11] 0.27% | viability [12] 106% | viability [13] 98.6% | inhibition [14] 2.38% | RAM network inhibition [15] -1.58%
102%: viability [6, 17]

Nc1nc2n(n1)C(c1cccc(Br)c1)CC(c1ccc(F)cc1)N2 (stereo not drawn)
111%: viability [6, 17]
85%: viability [1]
inactive: Her2 level [2] 109% | viability [3] 85% | viability [4] 98.8% | viability [5] 111% | differential viability (reversal) ([6]; H69AR cells + 2 uM doxorubicin) -6.81% | inhibition [7] -1.03% | inhibition [8] -6.5% | growth inhibition [9] 2.49% | growth inhibition [10] 11.9% | viability increase [11] 0.72% | viability [12] 89.3% | viability [13] 89.3% | inhibition [14] 0.875% | RAM network inhibition [15] 2.61%
117%: viability [6, 16]

CC1C(=O)C(C)C(c2cccs2)NC1c1cccs1 (stereo not drawn)
104%: viability [6, 17]
inactive: Her2 level [2] 100% | viability [3] 83% | viability [4] 101% | viability [5] 104% | differential viability (reversal) ([6]; H69AR cells + 2 uM doxorubicin) 3.58% | inhibition [7] 1.73% | inhibition [8] 2.42% | growth inhibition [9] -1.82% | growth inhibition [10] -0.61% | viability increase [11] 0.03% | viability [12] 87.3% | viability [13] 91% | inhibition [14] 0.78% | RAM network inhibition [15] 1.45%
83%: viability [1]
100%: viability [6, 16]

O=c1oc2c3c4c(cc2cc1-c1nc2ccccc2[nH]1)CCCN4CCC3
80.7%: viability [6, 16]
inactive: Her2 level [2] 65.5% | viability [3] 79.5% | viability [4] 71.7% | viability [5] 83.3% | differential viability (reversal) ([6]; H69AR cells + 2 uM doxorubicin) 2.58% | inhibition [7] -1.95% | inhibition [8] 6% | growth inhibition [9] 4.75% | growth inhibition [10] -0.465% | viability increase [11] -5.62% | viability [12] 87.2% | viability [13] 89.7% | inhibition [14] 1.73% | RAM network inhibition [15] 2.41%
79.5%: viability [1]
83.3%: viability [6, 17]

Cc1ccnc2c(N3C(=O)C4C5C=CC(C5)C4(C)C3=O)cccc12 (stereo not drawn)
92.9%: viability [6, 17]
98%: viability [1]
91.4%: viability [6, 16]
inactive: Her2 level [2] 102% | viability [3] 98% | viability [4] 105% | viability [5] 92.9% | differential viability (reversal) ([6]; H69AR cells + 2 uM doxorubicin) 1.47% | inhibition [7] -3.47% | inhibition [8] -5.5% | growth inhibition [9] -20.2% | growth inhibition [10] -11.7% | viability increase [11] -0.94% | viability [12] 93.3% | viability [13] 95.5% | inhibition [14] 1.86% | RAM network inhibition [15] -1.63%

— PubChem BioAssay
